Drawing on PubChem BioAssay (EPA / NIEHS), this text covers outcome and AC50 for 20 compounds.

The source made the active and inactive calls. The calls were made as follows: active = hit-call score of the fitted dose curve at least 0.9, where 1 is the maximum; inactive = score below 0.9.

Settings in all cases: mRNA level, 48 h; actives raise or lower the signal
Read-out in one assay: CYP3A5 (gene 1577)
In words: LTEA_HepaRG_CYP3A5: Life Technologies and Expression Analysis (LTEA) Assay for CYP3A5 using HepaRG (AID 2283493). The gist of the method:
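Human HepaRG hepatic cells receive 48 h chemical treatment at eight concentrations (half-log steps from 100 uM) in 0.5% DMSO. Expression of CYP3A5 is quantified by Fluidigm qRT-PCR and normalized to three reference genes.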

Read-out in assay [1]: Fatty Acid-Binding Protein 1 (FABP1), FABP1 (gene 2168)
In words: LTEA_HepaRG_FABP1: Life Technologies and Expression Analysis (LTEA) Assay for Fatty Acid-Binding Protein 1 (FABP1) using HepaRG (AID 2283494). The gist of the method:
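FABP1 expression by TaqMan qRT-PCR, normalised to three housekeeping genes, in HepaRG cells after 48 h chemical treatment. Eight-point half-log series topping at 100 uM in 0.5% DMSO, duplicates; gain or loss fitted relative to vehicle.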

Read-out in assay [2]: Cytochrome P450 4A22 (Homo sapiens) (UniProt Q5TCH4)
In words: LTEA_HepaRG_CYP4A22: Life Technologies and Expression Analysis (LTEA) Assay for Cytochrome P450 4A22 (CYP4A22) using HepaRG (AID 2283495). The gist of the method:
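HepaRG, 48 h post-plating -> serum-free induction medium; dosed 48 h, duplicate, 8 conc. (100 uM top, half-log), 0.5% DMSO. Readout: CYP4A22 mRNA by qRT-PCR, ACTB/GAPDH/POLR2A normalization; gain/loss fit relative to DMSO.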

Read-out in assay [3]: Cytochrome P450 7A1 (Homo sapiens) (UniProt P22680)
In words: LTEA_HepaRG_CYP7A1: Life Technologies and Expression Analysis (LTEA) Assay for Cytochrome P450 7A1 (CYP7A1) using HepaRG (AID 2283496). The gist of the method: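 HepaRG, 48 h exposure, 8-pt half-log series from 100 uM, 0.5% DMSO vehicle, duplicates. Readout: TaqMan qRT-PCR mRNA vs three housekeeping genes; bidirectional curve fit against DMSO baseline.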

Read-out in assay [4]: Glutathione S-Transferase (GSTA2), GSTA2 (gene 2939)
Nature of the assay: LTEA_HepaRG_GSTA2: Life Technologies and Expression Analysis (LTEA) Assay for Glutathione S-Transferase (GSTA2) using HepaRG (AID 2283497). The gist of the method:
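GSTA2 transcript levels came from Fluidigm TaqMan qRT-PCR normalized to three housekeeping genes, fitted in both directions against DMSO. HepaRG cultures received chemicals for 48 h in serum-free induction medium (0.5% DMSO), 8 half-log concentrations up to 100 uM, duplicate.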

Read-out in assay [5]: Glutamate-cysteine ligase catalytic (GCLC), GCLC (gene 2729)
In words: LTEA_HepaRG_GCLC: Life Technologies and Expression Analysis (LTEA) Assay for Glutamate-cysteine ligase catalytic (GCLC) using HepaRG (AID 2283498). The gist of the method: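 Expression by TaqMan qRT-PCR, normalized to three housekeeping genes (ACTB, GAPDH, POLR2A), with up- or down-regulation fitted against DMSO. HepaRG cells dosed in duplicate for 48 h with 8 half-log concentrations up to 100 uM, vehicle 0.5% DMSO.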

Read-out in assay [6]: growth arrest and DNA damage 45 (GADD45G), GADD45G (gene 10912)
Nature of the assay: LTEA_HepaRG_GADD45G: Life Technologies and Expression Analysis (LTEA) Assay for growth arrest and DNA damage 45 (GADD45G) using HepaRG (AID 2283499). The gist of the method: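 HepaRG, 48 h exposure, top 100 uM, half-log 8-point series, 0.5% DMSO vehicle, duplicates. Readout: GADD45G transcript by qRT-PCR (Fluidigm array), housekeeping-normalised (ACTB/GAPDH/POLR2A). Bidirectional curve fit vs DMSO baseline.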

Read-out in assay [7]: Glutamate-cysteine ligase regulatory (GCLM), GCLM (gene 2730)
Nature of the assay: LTEA_HepaRG_GCLM: Life Technologies and Expression Analysis (LTEA) Assay for Glutamate-cysteine ligase regulatory (GCLM) using HepaRG (AID 2283500). The gist of the method:
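Endpoint is GCLM transcript level by qRT-PCR, normalized to three housekeeping genes, after 48 h chemical exposure of human HepaRG cells (0.5% DMSO vehicle, top 100 uM, half-log dilutions). Fitting was bidirectional relative to DMSO.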

Read-out in assay [8]: Glutathione S-transferase M3 (GSTM3), GSTM3 (gene 2947)
In words: LTEA_HepaRG_GSTM3: Life Technologies and Expression Analysis (LTEA) Assay for Glutathione S-transferase M3 (GSTM3) using HepaRG (AID 2283501). The gist of the method: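 qRT-PCR read-out of GSTM3 transcript, normalized to three housekeeping genes, from human HepaRG cells after 48 h chemical exposure. Eight-point half-log series, top 100 uM, 0.5% DMSO vehicle; gain or loss fitted relative to DMSO baseline.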

Read-out in assay [9]: Heat shock 70 kDa protein 1 (HSPA1A), gene 3303
Nature of the assay: LTEA_HepaRG_HSPA1A: Life Technologies and Expression Analysis (LTEA) Assay for Heat shock 70 kDa protein 1 (HSPA1A) using HepaRG (AID 2283502). The gist of the method:
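Cells were plated and cultured for 48 h, then switched to serum-free induction medium. Chemicals were added at eight half-log concentrations up to 100 uM for 48 h. RNA was then isolated and HSPA1A measured by qRT-PCR with bidirectional curve fitting against DMSO.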

As for `C1=Cc2cccc3cccc1c23`, the call (with CYP3A5 (gene 1577); in [1]; in assay [2]; in assay [3]; in assay [4]; in assay [5]) was inactive. Besides, the result in assay [6], in assay [7], in assay [8] and in assay [9] was inactive.
For `ClC1=C(Cl)[C@]2(Cl)[C@H]3[C@H]([C@@H]4C=C[C@H]3C4)[C@@]1(Cl)C2(Cl)Cl`, the outcome (with CYP3A5 (gene 1577); in [4]; in [5]; in assay [6]; in assay [8]; in assay [9]) was inactive. For the same compound, the AC50 in [1] was 6.01 µM (active); in assay [2] it was 29.1 µM (active); in assay [3], 19.4 µM (active); in assay [7], 12.7 µM (active).
Regarding `CC(C)(OOC(C)(C)c1ccccc1)c1ccccc1`, the compound was called inactive (with CYP3A5 (gene 1577); in [1]; in assay [2]; in assay [3]; in assay [4]; in assay [5]). The result in assay [6], in [7], in assay [8] and in assay [9] was inactive.
Turning to `ClC1=C(Cl)C2(Cl)C3C(Cl)C=CC3C1(Cl)C2(Cl)Cl` (stereo unspecified), the compound was called inactive (in the assay with CYP3A5 (gene 1577); in [4]; in [5]; in [6]; in assay [8]). The AC50 in assay [1] is 15.9 µM (active); in assay [2] it was 13.1 µM (active); in [3], 13.8 µM (active); in assay [7] it was 32.1 µM (active); in assay [9] it was 24 µM (active).
As for `Brc1ccc(Oc2ccccc2)cc1`, the compound was called inactive (with CYP3A5 (gene 1577); in assay [1]; in [2]; in [3]; in assay [4]; in assay [5]). In addition, the result in assay [6], in [7], in assay [8] and in assay [9] was inactive.
Turning to `CO[C@@H]1[C@H](OC(=O)NC(=O)CCl)CC[C@]2(CO2)[C@H]1[C@@]1(C)O[C@@H]1CC=C(C)C`, the outcome (with CYP3A5 (gene 1577); in assay [2]; in assay [3]; in [4]; in assay [5]; in assay [6]) was inactive. For the same compound, the compound was called inactive in assay [7], in [8] and in assay [9]. Further, in [1], the AC50 is 1.96 µM (active).
For the compound `CCC12COCN1COC2`, the outcome (with CYP3A5 (gene 1577); in [1]; in [2]; in assay [3]; in assay [4]; in assay [5]) was inactive. Moreover, the compound was called inactive in assay [6], in assay [7], in assay [8] and in [9].
As to `Cc1cc(N=Nc2ccccc2C)ccc1N`, the half-maximal activity concentration (AC50) was 3.11 µM (active) in the assay with CYP3A5 (gene 1577); 5.03 µM (active) in assay [1]; 4.39 µM (active) in assay [2]; 12.8 µM (active) in assay [3]; 5.01 µM (active) in [4]; 1.67 µM (active) in [5]. Besides, the AC50 in assay [7] is 50 µM (active); in assay [8], 1.48 µM (active); in assay [9] it was 3.55 µM (active).
With `OCCOCCO`, the result (in the assay with CYP3A5 (gene 1577); in assay [1]; in assay [2]; in assay [3]; in [4]; in assay [5]) was inactive. Further, the result in assay [6], in [7], in assay [8] and in [9] was inactive.
For the compound `c1ccc(NNc2ccccc2)cc1`, the compound was classed as inactive (in the assay with CYP3A5 (gene 1577); in assay [1]; in assay [2]; in [3]; in assay [4]; in [5]). In addition, the result in assay [6], in assay [7], in assay [8] and in [9] was inactive.
In the case of `CCCSC(=O)N(CCC)CCC`, the result (in the assay with CYP3A5 (gene 1577); in [1]; in [2]; in assay [3]; in [4]; in assay [5]) was inactive. In addition, the result in assay [6], in assay [7], in assay [8] and in assay [9] was inactive.
As to `O=C(N[C@H](c1ccccc1)[C@@H]1CN2CCC1CC2)c1c(Cl)ccc(C(F)(F)F)c1Cl`, the compound was classed as inactive (in the assay with CYP3A5 (gene 1577); in assay [5]; in [7]; in [8]). The AC50 was 85.1 µM (active) in assay [1]; 14.6 µM (active) in [2]; 80.1 µM (active) in [3]; 73.7 µM (active) in assay [4]; 73.8 µM (active) in assay [9].
As to `ClCCOCCCl`, the outcome (with CYP3A5 (gene 1577); in assay [1]; in assay [2]; in [3]; in assay [4]; in assay [5]) was inactive. For the same compound, the outcome in assay [7], in assay [8] and in assay [9] was inactive.
Regarding `Cc1ccc(N=C=O)cc1N=C=O`, the compound was called inactive (with CYP3A5 (gene 1577); in assay [7]; in [8]). Further, the half-maximal activity concentration (AC50) in [1] was 23 µM (active); in [2], 50 µM (active); in assay [3], 31.7 µM (active); in assay [4], 50 µM (active); in assay [5] it was 30.3 µM (active); in assay [9], 30.4 µM (active).
In the case of `c1ccc(N=Nc2ccccc2)cc1`, the call (with CYP3A5 (gene 1577); in assay [1]; in [2]; in [3]; in assay [4]; in assay [5]) was inactive. Moreover, the call in assay [7], in assay [8] and in assay [9] was inactive.
Turning to `O=C1CCCO1`, the AC50 with CYP3A5 (gene 1577) is 9.92 µM (active); in [4] it was 50 µM (active); in assay [5] it was 9.92 µM (active). For the same compound, the compound was classed as inactive in [1], in assay [2], in assay [3], in assay [7], in assay [8] and in assay [9].
On to `Nc1ccc(Cc2ccc(N)cc2)cc1`, for which the call (with CYP3A5 (gene 1577); in assay [1]; in assay [2]; in [3]; in assay [4]; in [5]) was inactive. Further, the result in assay [6], in assay [7], in assay [8] and in assay [9] was inactive.
For the compound `Cc1cccc(N)c1N`, the AC50 is 11.1 µM (active) in the assay with CYP3A5 (gene 1577); 62.6 µM (active) in assay [1]; 50 µM (active) in [2]; 46 µM (active) in assay [3]; 50 µM (active) in [4]. In addition, the compound was called inactive in assay [5], in [7], in [8] and in [9].
`Cn1cc(-c2ccccc2)c(=O)c(-c2cccc(C(F)(F)F)c2)c1`: the result (with CYP3A5 (gene 1577); in assay [1]; in assay [2]; in assay [3]; in assay [4]; in assay [5]) was inactive. The outcome in assay [7] and in [8] was inactive. The AC50 in assay [9] was 16.3 µM (active).
As for `OCCCl`, the call (in the assay with CYP3A5 (gene 1577); in [1]; in [2]; in assay [3]; in assay [4]; in assay [5]) was inactive. The result in [7], in [8] and in assay [9] was inactive.
